Bioassay records from PubChem.
ADAM17 inh – ADAM17 inhibition, QFRET primary screen. recombinant ADAM17, EDANS/DABCYL FRET peptide cleavage. inhibition, % at 6.95 µM. 0.83% of 370,000 active;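 active = inhibition above the mean of compounds lying between control limits plus 3 SD, set per campaign, cut at about 8.5% in these data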
ADAM10 inh – inhibitors of human ADAM10. O14672. recombinant ADAM10, EDANS/DABCYL FRET peptide cleavage, 3 h. AID 720582. 0.62% of 370,000 active. inhibition, % at 7 µM;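 active = inhibition above a per-campaign cutoff equal to the mean of compounds falling between control-based bounds plus 3 SD, cut at about 20% in these data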
PLC-beta3 inh – PLC-beta3 (human) inhibition, primary screen. Q01970. Purified PLC-beta3, fluorogenic substrate, fluorescence. inhibition, % at 12.2 µM. 0.18% of 370,000 active. AID 720704; in the data active = inhibition above about 11%
proKLK7 act – activates the human kallikrein-7 zymogen; 0.9% of 370,000 active; activation, % at 7 µM; AID 652039; P49862; purified proKLK7, EDANS-DABCYL substrate fluorescence; 100% is mature enzyme control, 0% vehicle;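 active = activation above the mean of all tested compounds plus 3 SD, computed per campaign excluding outliers beyond control limits, cut at about 13% in these data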
Target sequence (P49862 whole entry, looked up): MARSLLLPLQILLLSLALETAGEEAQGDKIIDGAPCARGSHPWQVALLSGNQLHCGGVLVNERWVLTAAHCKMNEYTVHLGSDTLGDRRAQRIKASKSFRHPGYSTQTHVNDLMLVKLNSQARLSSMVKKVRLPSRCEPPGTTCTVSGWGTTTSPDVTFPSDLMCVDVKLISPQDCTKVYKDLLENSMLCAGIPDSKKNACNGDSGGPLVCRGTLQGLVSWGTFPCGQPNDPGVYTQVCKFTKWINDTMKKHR
PLC-gamma1 inh – blocks human PLC-gamma1 enzyme activity; P19174; purified PLC-gamma1, fluorogenic substrate, fluorescence; inhibition, % at 12.2 µM; 0.84% of 370,000 active; AID 720700; in the data active = inhibition above about 9.5%
ADAM10 counter – counter-screen for ADAM17 exosite inhibitors: inhibitors of human ADAM10; 47% of 2,900 active; recombinant ADAM10, EDANS/DABCYL FRET peptide cleavage, 3 h; shares compounds with ADAM17 inh; inhibition, % at 6.95 µM;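 active = mean inhibition over the triplicate runs exceeds the activity threshold set in the earlier primary screen, cut at about 20% in these data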
ADAM17 confirm – confirmation of inhibitors of human ADAM17; shares compounds with ADAM17 inh; recombinant ADAM17, EDANS/DABCYL QFRET peptide cleavage; inhibition, % at 6.95 µM; 65% of 2,900 active;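 active = mean inhibition across replicates above the hit cutoff set in the primary screen, cut at about 8.5% in these data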
A number is an active result; n = inactive; x = no result shown. An excerpt weighted towards active compounds, which were near 2.9% of everything screened.

SMILES	ADAM17 inh	ADAM10 inh	PLC-beta3 inh	proKLK7 act	PLC-gamma1 inh	ADAM10 counter	ADAM17 confirm
O=C(O)CCC(=O)Nc1cccc(-c2csc(-c3ccccc3)n2)c1	n	n	n	n	n	x	x
Cc1ccc(O)c(Cc2cc(C)cc(Cc3cc(C)ccc3O)c2O)c1	9.4	n	n	n	n	29.9	13.7
Cc1ccc(S(=O)(=O)N(C)CC(=O)O/N=C(\N)c2cccc(Br)c2)cc1	12	n	n	n	n	n	9.7
CC(C)CNC(=O)C1(C)CCCCCN1C(=O)c1cccnc1 (stereo not given)	n	n	n	n	n	x	x
COC(=O)c1cc(C(=O)OCC(=O)NC2CCCC2)cc([N+](=O)[O-])c1	n	n	n	n	n	x	x
OCCOCCn1c(C2CCCN2c2nc(-c3ccc(F)cc3)cs2)nc2cc(C(F)(F)F)ccc21 (stereo not given)	9.9	n	n	n	n	n	n
C[C@H](NC(=O)C[C@@H]1C[C@@H]2c3cc(NC(=O)C4CCC4)ccc3O[C@@H]2[C@@H](CO)O1)c1ccccc1	n	n	n	n	n	x	x
Cc1onc(-c2c(Cl)cccc2Cl)c1NC(=O)NN(C)C	n	n	n	n	n	x	x
COc1ccc(OC)c(-c2nnc3n2N=C(c2ccc(OC)c(OC)c2)CS3)c1	n	n	n	n	n	x	x
Cc1cccc(N2CCN(C(=O)c3ccc(CS(=O)Cc4ccc(Cl)cc4)o3)CC2)c1C (stereo not given)	11	n	n	n	n	n	12
CCc1ccc(C(C)NC(=O)/C(C#N)=C\c2cn[nH]c2-c2ccccc2)cc1 (stereo not given)	11	n	n	n	n	35	17
O=C1OC(c2ccccc2)(c2ccc3cc(O)ccc3c2)c2ccccc21 (stereo not given)	10	n	n	n	n	25	13
Cc1onc(-c2ccccc2)c1C(=O)Nc1ccc(Cl)c(S(=O)(=O)N2CCOCC2)c1	11	n	n	n	n	n	n
CCC(=O)N/C(=N\OCc1ccc(F)cc1)c1nonc1NC(=O)CC	n	n	n	n	n	x	x
CCOC1=C2[C@@H](CN(S(=O)(=O)c3ccc(C)cc3)[C@H]2c2cccc3ccccc23)[C@H]2C(=O)N(CC)C(=O)[C@H]2C1	n	n	n	n	n	x	x
O=C(CN1CCC(NC(=O)Nc2ccccc2)CC1)Nc1ccc([N+](=O)[O-])cc1	n	n	n	n	n	x	x
COc1ccc(C(=O)CCC(=O)Nc2cccc(Cl)c2)cc1	n	n	n	n	n	x	x
Cc1cc(C2(c3ccc(O)c(C)c3)OC(=O)c3ccccc32)ccc1O	11	n	n	n	n	n	11
C=C(C)C#CCNCc1ccccc1	n	n	n	n	n	x	x
Cc1ccc(NC(=S)NC(=O)c2c(-c3ccccc3Cl)noc2C)cc1	10.0	n	n	n	n	26.3	14.1
O=C(Nn1c(-c2ccc(Br)cc2)nc2ccccc2c1=O)c1ccncc1	n	n	n	n	n	x	x
O=C(c1cc2c(ccc3ccccc32)o1)N1CCCCC1	n	n	n	n	n	x	x
O=C(c1c(Cl)nc2sccn12)N1CCN(c2cccc(Cl)c2)CC1	9.1	n	n	n	n	n	n
COC(=O)c1nn(-c2ccccc2)c(Sc2ccc(Br)cc2)c1/C=N/O	11	n	n	n	n	n	n
COc1cccc(C(=O)Nc2ccc(Cl)c(C(F)(F)F)c2)c1	11	n	n	n	n	n	n
SMILES	ADAM17 inh	ADAM10 inh	PLC-beta3 inh	proKLK7 act	PLC-gamma1 inh	ADAM10 counter	ADAM17 confirm
Cc1cccc(-c2cccc3c4c([nH]c23)[C@@H]2C[C@H](N(C)C(=S)Nc3ccc(C#N)cc3)[C@H]([C@H](C)O)CN2CC4)c1	n	n	n	n	n	x	x
COC(=O)C1=C(C)N=C2SC(C)C(=O)N2C1c1ccc(C(=O)OC)cc1 (stereo not given)	n	n	n	n	n	x	x
CC(C)C[C@H]1CNC(=O)C(=O)N1CC1CCN(CC2CCC(C)CC2)CC1 (stereo not given in full)	n	n	n	n	n	x	x
CCNC(=S)NNC(=O)c1cccs1	n	n	n	n	n	x	x
COc1ccc(-c2cc(=O)oc3cc(OCC(=O)N(C)C)ccc23)cc1	n	n	n	n	n	x	x
COC[C@H](NS(=O)(=O)c1ccc(Br)cc1F)[C@@H](O)c1ccccc1	9.8	n	n	n	n	n	10.1
CS(=O)(=O)NN1C(=O)c2ccccc2NC1c1cccc2cccnc12 (stereo not given)	n	n	n	n	n	x	x
O=C(CCCC(=O)OCC(=O)c1cccs1)Nc1ccc(Oc2ccccc2)cc1	8.9	n	n	n	n	n	n
CCOc1ccc(NC(=O)CN(C)C(=O)c2cn(-c3ccc(C)cc3)nc2-c2cccc(OC)c2)cc1OCC	14	n	n	n	n	34	18
Cc1occc1C(=O)N(Cc1nc(-c2ccccc2)no1)C(C)C	n	n	n	n	n	x	x
C/C(CC(=O)Nc1ccc(Br)cc1)=N\NC(=O)c1cccc(O)c1	10.0	n	n	n	n	n	n
Cc1ccc(C(=O)COc2nc(C)cc(C)c2C#N)cc1	n	n	n	n	n	x	x
Cc1ccc(S(=O)(=O)Nc2cc(Cl)c(O)c3ncccc23)cc1	14	n	n	n	n	n	17
COC(=O)C1CN(CCc2ccccc2)CCS(=O)(=O)N1Cc1ccc(C)cc1 (stereo not given)	n	n	n	n	n	x	x
CCn1c(SCC(=O)Nc2ccc(NC(=O)c3ccco3)cc2)nnc1-c1cccs1	8.8	n	n	99.8	n	n	n
CCN(CC)CCNc1c2c(c(C#N)c3nc4ccccc4n13)CCCC2	n	n	n	n	n	x	x
O=c1[nH]cnc2nn(-c3ccccc3)nc12	n	n	n	n	n	x	x
OCCn1c(CSc2nnc(-c3ccco3)n2-c2ccccc2)nc2ccc(Cl)cc21	11	n	n	n	n	n	n
O=C(CSc1nnc(-c2ccccc2)n1-c1ccc(Cl)cc1)NN=Cc1c[nH]c2ccccc12	11	n	n	n	n	29	12
COC(=O)[C@]12C[C@H](CC(=O)N3CCCCC3)C(=O)N(Cc3cccc4ccccc34)C1=C[C@H](C1CCCC1)O[C@@H]2C	n	n	n	n	n	x	x
Cc1ccccc1OCc1nnc(SCC(=O)Nc2ccc3nc(SCC(=O)Nc4ccccc4)sc3c2)n1C	11	n	n	n	n	n	n
